The results in this text go back to the supplement of paper PMC10646978.

± gives the standard deviation.

What all share (settings): modulator concentration 10 µM
In assay [1] the test system is RAW-Dual (murine macrophage reporter line). In words: NF-kB reporter (SEAP) activity fold change vs agonist alone; higher = enhanced NF-kB activity. The gist of the method:
(§1)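 Compound reached 10 μM final in each well by pin transfer, onto RAW-Dual murine macrophage reporter cells seeded at 50 000 per well in 384-well plates. After 1 hour at 37 °C, the cells were stimulated overnight with a PRR agonist. SEAP in the supernatant was read with QUANTI-Blue at 620 nm absorbance for NF-κB, and Lucia luciferase was read with QUANTI-Luc luminescence for IRF. Each signal was turned into fold change against the mean agonist-only control on the same plate, and two replicate plates were averaged with propagated errors.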

Assay [2] shares this test system. The assay is described as follows: IRF reporter (Lucia luciferase) activity fold change vs agonist alone; higher = enhanced IRF activity. The gist of the method: as §1
For assay [3] the test system is unchanged. In words: viability score (confluency relative to resting cells, overnight) (fraction); higher = more viable, active = viable (0.7 or more). Put shortly: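 RAW-Dual macrophages in 384-well plates were incubated overnight with compound, final concentration 10 μM. Confluency images from IncuCyte were processed in IncuCyte software into two masks covering all imaged wells. The viability score is each well's confluency relative to resting cells, and a compound met the cutoff when both masks exceeded 70% of resting cells.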

The mark [4] stands for this setting: agonist: CpG ODN 1826 0.5 ug/mL.

As for `CCS(=O)(=O)N1N=C(c2ccc(NS(C)(=O)=O)cc2)CC1c1ccccc1` (stereo unspecified), the results for the NF-kB reporter in assay [1] (setting [4]), in assay [1] (agonist: LPS 0.1 ug/mL) and in assay [1] (agonist: MPLA […]) were 0.947 ± 0.073, 0.998 ± 0.078 and 1.12 ± 0.12, respectively. The IRF reporter in assay [2] (agonist: 3'3'-cGAMP 10 ug/mL) was determined as 0.963 ± 0.034; in assay [2] (agonist: LPS 0.1 ug/mL) it was 1.29 ± 0.15; in assay [2] (agonist: MPLA […]) it was 1.4 ± 0.23. For the same compound, the viability score in assay [3] is 1.02 (active).
Take `CCN1CCCC1CNC(=O)c1cc(S(N)(=O)=O)ccc1OC` (stereo unspecified): the NF-kB reporter in assay [1] (setting [4]) was determined as 1.01 ± 0.11; in assay [1] (agonist: LPS 0.1 ug/mL), 1.06 ± 0.07; in assay [1] (agonist: MPLA […]), 0.992 ± 0.052. The IRF reporter turned out to be 1.02 ± 0.11 in assay [2] (agonist: 3'3'-cGAMP 10 ug/mL), 0.982 ± 0.11 in assay [2] (agonist: LPS 0.1 ug/mL) and 0.865 ± 0.068 in assay [2] (agonist: MPLA […]). Also, the viability score in assay [3] was 1 (active).
Turning to `Cc1noc(C)c1CN1CCC(C(F)(F)F)CC1.Cl`, the NF-kB reporter in assay [1] (setting [4]) amounted to 0.908 ± 0.048; in assay [1] (agonist: LPS 0.1 ug/mL), 0.947 ± 0.081; in assay [1] (agonist: MPLA […]) it was 1.1 ± 0.066. The IRF reporter was determined as 1.09 ± 0.072 in assay [2] (agonist: 3'3'-cGAMP 10 ug/mL), 1.32 ± 0.29 in assay [2] (agonist: LPS 0.1 ug/mL) and 1.6 ± 0.52 in assay [2] (agonist: MPLA […]). Further, in assay [3], the viability score was 0.937 (active).
Take `O=C(CSc1nc[nH]n1)NC(c1ccccc1)c1ccccc1`: the NF-kB reporter in assay [1] (setting [4]) is 0.77 ± 0.077; in assay [1] (agonist: LPS 0.1 ug/mL) it was 0.86 ± 0.053; in assay [1] (agonist: MPLA […]), 1.01 ± 0.088. Further, the figures for the IRF reporter in assay [2] (agonist: 3'3'-cGAMP 10 ug/mL), in assay [2] (agonist: LPS 0.1 ug/mL) and in assay [2] (agonist: MPLA […]) were 0.51 ± 0.033, 1.33 ± 0.096 and 1.62 ± 0.17, respectively. Also, the viability score in assay [3] was 1.01 (active).
Turning to `COc1ccc(C2NC(=O)C(O)=C2C(C)=O)cc1` (stereo unspecified), the NF-kB reporter is 0.734 ± 0.057 in assay [1] (setting [4]), 0.884 ± 0.11 in assay [1] (agonist: LPS 0.1 ug/mL) and 1.09 ± 0.095 in assay [1] (agonist: MPLA […]). In addition, the IRF reporter in assay [2] (agonist: 3'3'-cGAMP 10 ug/mL) was determined as 0.914 ± 0.047; in assay [2] (agonist: LPS 0.1 ug/mL), 1.29 ± 0.085; in assay [2] (agonist: MPLA […]), 1.41 ± 0.12. For the same compound, the viability score in assay [3] is 1.01 (active).
With `CCCN(CCC)C(=O)C1=Cc2ccc(-c3ccc(C(=O)N4CCCC4)cc3)cc2N=C(N)C1`, the NF-kB reporter in assay [1] (setting [4]) came to 0.432 ± 0.022; in assay [1] (agonist: LPS 0.1 ug/mL), 1.08 ± 0.17; in assay [1] (agonist: MPLA […]), 1.12 ± 0.11. The IRF reporter is 0.724 ± 0.034 in assay [2] (agonist: 3'3'-cGAMP 10 ug/mL), 1.29 ± 0.29 in assay [2] (agonist: LPS 0.1 ug/mL) and 1.58 ± 0.49 in assay [2] (agonist: MPLA […]). The viability score in assay [3] was 0.957 (active).
As for `COc1ccc(C(=O)Nc2sc3c(c2C(N)=O)CCC(C)C3)c(OC)c1` (stereo unspecified), the figures for the NF-kB reporter in assay [1] (setting [4]), in assay [1] (agonist: LPS 0.1 ug/mL) and in assay [1] (agonist: MPLA […]) were 1.09 ± 0.11, 1.08 ± 0.067 and 0.947 ± 0.058, respectively. Besides, the IRF reporter in assay [2] (agonist: 3'3'-cGAMP 10 ug/mL) stood at 0.907 ± 0.068; in assay [2] (agonist: LPS 0.1 ug/mL), 1.5 ± 0.2; in assay [2] (agonist: MPLA […]) it was 1.22 ± 0.11. The viability score in assay [3] was 1.01 (active).
Turning to `CC(=O)CCc1oc2ccc([N+](=O)[O-])cc2c1-c1ccc(C)o1`, the figures for the NF-kB reporter in assay [1] (setting [4]), in assay [1] (agonist: LPS 0.1 ug/mL) and in assay [1] (agonist: MPLA […]) were 1.04 ± 0.12, 0.837 ± 0.065 and 0.825 ± 0.084, respectively. For the same compound, the results for the IRF reporter in assay [2] (agonist: 3'3'-cGAMP 10 ug/mL), in assay [2] (agonist: LPS 0.1 ug/mL) and in assay [2] (agonist: MPLA […]) were 0.817 ± 0.048, 0.849 ± 0.12 and 0.713 ± 0.17, respectively. Also, in assay [3], the viability score was 0.973 (active).
For the compound `Cc1cc(-c2csc(NCc3ccccc3)n2)c(C)o1.Cl`, the NF-kB reporter in assay [1] (setting [4]) amounted to 0.766 ± 0.043; in assay [1] (agonist: LPS 0.1 ug/mL), 0.892 ± 0.13; in assay [1] (agonist: MPLA […]), 1 ± 0.026. Also, the IRF reporter in assay [2] (agonist: 3'3'-cGAMP 10 ug/mL) is 0.576 ± 0.026; in assay [2] (agonist: LPS 0.1 ug/mL), 0.924 ± 0.07; in assay [2] (agonist: MPLA […]), 1.1 ± 0.13. In assay [3], the viability score was 0.991 (active).
For the compound `COC(C(=O)NNC(=O)c1ccccc1Cl)c1ccccc1` (stereo unspecified), the NF-kB reporter in assay [1] (setting [4]) worked out at 1.3 ± 0.1; in assay [1] (agonist: LPS 0.1 ug/mL), 1.1 ± 0.1; in assay [1] (agonist: MPLA […]), 1.11 ± 0.1. Besides, the IRF reporter in assay [2] (agonist: 3'3'-cGAMP 10 ug/mL) came out at 0.618 ± 0.39; in assay [2] (agonist: LPS 0.1 ug/mL) it was 0.993 ± 0.069; in assay [2] (agonist: MPLA […]) it was 0.863 ± 0.081. The viability score in assay [3] is 1.01 (active).
In the case of `CC(=O)Nc1ccc(C(=O)Nc2ccc(Cl)cn2)cc1`, the NF-kB reporter in assay [1] (setting [4]) came to 1.16 ± 0.099; in assay [1] (agonist: LPS 0.1 ug/mL), 1.1 ± 0.085; in assay [1] (agonist: MPLA […]), 1.09 ± 0.11. The IRF reporter is 0.942 ± 0.04 in assay [2] (agonist: 3'3'-cGAMP 10 ug/mL), 0.94 ± 0.086 in assay [2] (agonist: LPS 0.1 ug/mL) and 1.09 ± 0.15 in assay [2] (agonist: MPLA […]). For the same compound, the viability score in assay [3] is 1.04 (active).
For the compound `O=C1NC(=O)c2c1cc1ccccc1c2-c1ccccc1`, the NF-kB reporter in assay [1] (setting [4]) came out at 0.996 ± 0.18; in assay [1] (agonist: LPS 0.1 ug/mL) it was 0.979 ± 0.077; in assay [1] (agonist: MPLA […]), 0.952 ± 0.15. Further, the values for the IRF reporter in assay [2] (agonist: 3'3'-cGAMP 10 ug/mL), in assay [2] (agonist: LPS 0.1 ug/mL) and in assay [2] (agonist: MPLA […]) were 0.887 ± 0.031, 1.2 ± 0.2 and 1.35 ± 0.3, respectively. Further, the viability score in assay [3] was 0.998 (active).
Turning to `CCOC(=O)C1=C(C)NC(C)=C(C(=O)OCC)C1c1ccc(N(C)C)cc1`, the NF-kB reporter in assay [1] (setting [4]) was found to be 1.14 ± 0.13; in assay [1] (agonist: LPS 0.1 ug/mL), 1.07 ± 0.071; in assay [1] (agonist: MPLA […]), 1.24 ± 0.069. In addition, the IRF reporter in assay [2] (agonist: 3'3'-cGAMP 10 ug/mL) turned out to be 0.855 ± 0.16; in assay [2] (agonist: LPS 0.1 ug/mL), 1.04 ± 0.095; in assay [2] (agonist: MPLA […]), 0.94 ± 0.24. Besides, the viability score in assay [3] was 0.996 (active).
